Where “and” joins values, the source holds several entries; their conditions need not be identical. Equal values may be shown once. The source holds several records for some structures; these can differ, active in one and inactive in another. Calls of active or inactive are those of the source.
Columns and labels:
[1] = test system: PRMT1 (protein arginine N-methyltransferase 1); test: small molecules binding arginine methyltransferase PRMT1 – biochemical, small-molecule microarray, 635 nm fluorescence, primary screen (AID 1088); details: higher = more signal;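 further: binding of Prmt1 protein to compounds spotted on small-molecule microarray slides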
[2] = growth effects on S. cerevisiae YJM789 – YJM789 clinical isolate, OD600, 24 h, basal, primary screen (AID 1089); details: higher = more signal, called active from +8 up or from −8 down;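 further: growth of clinical yeast isolate S. cerevisiae YJM 789 seeded 1000 cells per well; test concentration not given here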
[3] = S. pombe growth modifiers, basal conditions – strain 972, OD600, 24 h, no modulator, primary screen (AID 1090);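 further: basal condition with compound alone and no growth modifier present; test concentration not given here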; details: S. pombe 972 growth, higher = more signal, called active from +8 up or from −8 down
[4] = budding yeast growth modifiers under rapamycin – strain BY4716, OD600, 96 h, primary screen (AID 1091); further: test concentration not given here; details: S. cerevisiae BY4716 + rapamycin, higher = more signal, called active from +8 up or from −8 down
[5] = biological target: Torsin-1A-interacting protein 2 (Homo sapiens) (UniProt Q8NFQ8); test: small molecules binding lysate-expressed LULL1 – cell lysate, human LULL1 lysate, 635/667 nm fluorescence, primary screen (AID 1092); details: small-molecule microarray, hLULL1 lysate binding, 635 nm fluorescence; higher = more signal;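 further: probe is lysate of COS7 cells overexpressing human LULL1; score merges per-feature 667 nm fluorescence with signal-to-noise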
[6] = optical density change of DRC41 E. coli – strain DRC41, OD650, 24 h, E. coli filamentation project, primary screen (AID 1093);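 further: MC1000 strain lacking acrAB efflux and sulA so SOS filamentation is blocked; test concentration not given here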; details: E. coli DRC41 growth, higher = more signal, called active from +8 up or from −8 down
[7] = probe aLefty2 binding to arrayed compounds – biochemical, biotinylated probe, 635/667 nm fluorescence, primary screen (AID 1094); details: small-molecule microarray, higher = more signal;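 further: score merges spot fluorescence near 667 nm with spot signal-to-noise ratio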
[8] = test system: Noggin (protein binding on small-molecule microarray); test: small molecules binding Noggin protein – biochemical, 635/667 nm fluorescence, primary screen (AID 1095); details: 635 nm fluorescence, higher = more signal;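 further: score merges 667 nm feature fluorescence with signal to noise over triplicate slides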
[9] = biological target: Neurogenic locus notch homolog protein 3 (Homo sapiens) (UniProt Q9UM47); test: small molecules binding NOTCH3 protein – biochemical, 635/667 nm fluorescence, primary screen (AID 1096); details: small-molecule microarray, 635 nm fluorescence, higher = more signal
[10] = probe aEGFR binding to arrayed compounds – biochemical, biotinylated probe, 635/667 nm fluorescence, primary screen (AID 1097); details: small-molecule microarray, higher = more signal;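 further: probe is a biotinylated anti-EGFR antibody binding compounds printed on slides; score combines fluorescence near 667 nm and signal to noise of each spot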
[11] = test system: Plasmodium falciparum Sir2 (PF13_0152, Sir2A); test: Plasmodium falciparum Sir2A binding compounds – biochemical, small-molecule microarray, 635 nm fluorescence, primary screen (AID 1098); details: fluorescence 635 nm, higher = more signal;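 further: score merges spot fluorescence intensity with its signal-to-noise ratio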
[12] = probe aDKK1 binding to arrayed compounds – biochemical, biotinylated probe, 635/667 nm fluorescence, primary screen (AID 1099); details: small-molecule microarray, higher = more signal;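 further: score merges 667nm spot fluorescence with signal to noise across triplicate slides; reference of the scale not given here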
[13] = probe aCHRDL2 binding to arrayed compounds – biochemical, biotinylated probe, 635/667 nm fluorescence, primary screen (AID 1100); details: small-molecule microarray, higher = more signal
[14] = change in splice reporter luminescence, either direction, cell-based, HEK293, spliceosome inhibition project, primary screen (AID 1101); details: HEK293 splicing luciferase reporter, 24 h, higher = more signal, called active from +8 up or from −8 down;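 further: HEK293 cells carrying a splicing-competent luciferase reporter gene; test concentration not given here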
[15] = biological target: Fibroblast growth factor 10 (Homo sapiens) (UniProt O15520); test: compounds binding fibroblast growth factor 10 – biochemical, small-molecule microarray, 635 nm fluorescence, primary screen (AID 1102); details: FGF10 binding, fluorescence 635 nm, higher = more signal
[16] = test system: glycogen synthase kinase-3 (GSK3A per assay name; protocol says GSK3B); test: compounds binding glycogen synthase kinase-3 – biochemical, small-molecule microarray, 635 nm fluorescence, GSK3A, primary screen (AID 1103); details: fluorescence 635 nm, higher = more signal; further: the record names both GSK3A and GSK3B
[17] = biological target: Epidermal growth factor receptor (Homo sapiens) (UniProt P00533); test: compounds binding epidermal growth factor receptor – biochemical, small-molecule microarray, 635 nm fluorescence, primary screen (AID 1104); details: EGFR binding, higher = more signal;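 further: score merges 667 nm emission intensity with spot signal to noise over triplicate slides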
[18] = biological target: Follistatin-related protein 3 (Homo sapiens) (UniProt O95633); test: compounds binding follistatin-related protein 3 – biochemical, small-molecule microarray, 635 nm fluorescence, primary screen (AID 1105); details: FSTL3 binding, higher = more signal;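 further: score merges emission near 667 nm and signal to noise per printed spot across three slides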
[19] = biological target: Dickkopf-related protein 1 (Homo sapiens) (UniProt O94907); test: small molecules binding DKK1 protein – biochemical, small-molecule microarray, 635 nm fluorescence scan, primary screen (AID 1106); details: higher = more signal;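 further: score merges emission near 667 nm with signal to noise over three replicate slides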
[20] = test system: Inhibin beta A chain (activin A); test: small molecules binding activin A – biochemical, small-molecule microarray, 635 nm fluorescence scan, primary screen (AID 1107); details: INHBA, higher = more signal;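 further: mouse activin A protein probed at 4.33 µg/mL on printed slides; score merges bound-protein fluorescence near 667 nm with spot signal-to-noise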

Epidermal growth factor receptor (Homo sapiens), sequence (P00533 whole entry, looked up): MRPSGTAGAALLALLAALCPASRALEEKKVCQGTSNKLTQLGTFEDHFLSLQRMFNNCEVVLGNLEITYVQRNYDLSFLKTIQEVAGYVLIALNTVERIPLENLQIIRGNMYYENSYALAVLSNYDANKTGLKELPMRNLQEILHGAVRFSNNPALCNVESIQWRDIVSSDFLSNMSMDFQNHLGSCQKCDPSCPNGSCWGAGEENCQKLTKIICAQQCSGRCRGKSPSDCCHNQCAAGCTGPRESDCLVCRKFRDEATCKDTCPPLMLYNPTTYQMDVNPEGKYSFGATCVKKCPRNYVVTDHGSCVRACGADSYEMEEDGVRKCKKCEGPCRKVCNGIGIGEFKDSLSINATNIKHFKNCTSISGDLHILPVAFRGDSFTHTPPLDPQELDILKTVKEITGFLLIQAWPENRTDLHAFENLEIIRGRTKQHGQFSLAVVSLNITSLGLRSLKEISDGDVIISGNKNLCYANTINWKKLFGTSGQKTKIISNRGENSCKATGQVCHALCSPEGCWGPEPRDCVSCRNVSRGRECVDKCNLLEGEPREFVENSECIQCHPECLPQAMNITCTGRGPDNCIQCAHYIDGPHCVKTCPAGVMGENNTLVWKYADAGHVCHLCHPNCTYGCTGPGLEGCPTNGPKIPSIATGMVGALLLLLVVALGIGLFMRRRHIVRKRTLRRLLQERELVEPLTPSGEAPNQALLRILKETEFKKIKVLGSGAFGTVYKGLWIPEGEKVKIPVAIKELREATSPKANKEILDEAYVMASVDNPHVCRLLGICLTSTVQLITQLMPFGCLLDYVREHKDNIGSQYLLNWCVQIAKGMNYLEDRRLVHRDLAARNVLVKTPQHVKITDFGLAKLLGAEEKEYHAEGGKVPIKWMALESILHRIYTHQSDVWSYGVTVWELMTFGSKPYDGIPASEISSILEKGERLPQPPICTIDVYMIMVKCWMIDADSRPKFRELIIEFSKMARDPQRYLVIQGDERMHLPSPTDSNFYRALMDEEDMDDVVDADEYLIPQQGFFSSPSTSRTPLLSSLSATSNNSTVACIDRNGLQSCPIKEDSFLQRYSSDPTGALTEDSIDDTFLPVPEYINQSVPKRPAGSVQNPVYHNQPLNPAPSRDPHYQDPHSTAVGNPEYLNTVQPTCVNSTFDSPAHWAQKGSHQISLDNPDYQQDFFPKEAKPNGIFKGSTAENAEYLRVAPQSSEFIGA
Fibroblast growth factor 10 (Homo sapiens), sequence (O15520 whole entry, looked up): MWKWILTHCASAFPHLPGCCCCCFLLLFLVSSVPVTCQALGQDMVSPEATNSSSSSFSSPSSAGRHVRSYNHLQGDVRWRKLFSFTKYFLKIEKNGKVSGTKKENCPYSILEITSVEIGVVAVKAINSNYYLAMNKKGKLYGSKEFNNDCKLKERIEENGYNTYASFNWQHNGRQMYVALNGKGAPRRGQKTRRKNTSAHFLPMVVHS
Torsin-1A-interacting protein 2 (Homo sapiens), sequence (Q8NFQ8 whole entry, looked up): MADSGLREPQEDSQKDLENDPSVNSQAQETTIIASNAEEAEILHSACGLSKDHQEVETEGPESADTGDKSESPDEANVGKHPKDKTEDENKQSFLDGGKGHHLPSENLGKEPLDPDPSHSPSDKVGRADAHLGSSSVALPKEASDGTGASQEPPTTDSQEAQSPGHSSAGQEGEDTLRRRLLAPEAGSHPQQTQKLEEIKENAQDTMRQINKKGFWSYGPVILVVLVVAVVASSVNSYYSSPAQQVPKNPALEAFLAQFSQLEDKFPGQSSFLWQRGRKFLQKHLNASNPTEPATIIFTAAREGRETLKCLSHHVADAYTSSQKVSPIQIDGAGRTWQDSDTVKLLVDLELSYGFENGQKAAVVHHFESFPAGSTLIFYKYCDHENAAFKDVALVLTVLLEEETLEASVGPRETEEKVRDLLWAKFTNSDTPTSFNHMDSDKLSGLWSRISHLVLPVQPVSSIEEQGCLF
Follistatin-related protein 3 (Homo sapiens), sequence (O95633 whole entry, looked up): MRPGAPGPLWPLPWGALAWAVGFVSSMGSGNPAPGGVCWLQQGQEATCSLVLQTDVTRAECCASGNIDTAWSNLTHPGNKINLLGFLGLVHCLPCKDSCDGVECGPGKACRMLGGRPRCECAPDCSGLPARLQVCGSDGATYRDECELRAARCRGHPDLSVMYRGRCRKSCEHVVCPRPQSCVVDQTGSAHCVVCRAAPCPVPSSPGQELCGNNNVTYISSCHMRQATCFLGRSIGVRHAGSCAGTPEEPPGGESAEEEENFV
Neurogenic locus notch homolog protein 3 (Homo sapiens), sequence (Q9UM47 whole entry, looked up): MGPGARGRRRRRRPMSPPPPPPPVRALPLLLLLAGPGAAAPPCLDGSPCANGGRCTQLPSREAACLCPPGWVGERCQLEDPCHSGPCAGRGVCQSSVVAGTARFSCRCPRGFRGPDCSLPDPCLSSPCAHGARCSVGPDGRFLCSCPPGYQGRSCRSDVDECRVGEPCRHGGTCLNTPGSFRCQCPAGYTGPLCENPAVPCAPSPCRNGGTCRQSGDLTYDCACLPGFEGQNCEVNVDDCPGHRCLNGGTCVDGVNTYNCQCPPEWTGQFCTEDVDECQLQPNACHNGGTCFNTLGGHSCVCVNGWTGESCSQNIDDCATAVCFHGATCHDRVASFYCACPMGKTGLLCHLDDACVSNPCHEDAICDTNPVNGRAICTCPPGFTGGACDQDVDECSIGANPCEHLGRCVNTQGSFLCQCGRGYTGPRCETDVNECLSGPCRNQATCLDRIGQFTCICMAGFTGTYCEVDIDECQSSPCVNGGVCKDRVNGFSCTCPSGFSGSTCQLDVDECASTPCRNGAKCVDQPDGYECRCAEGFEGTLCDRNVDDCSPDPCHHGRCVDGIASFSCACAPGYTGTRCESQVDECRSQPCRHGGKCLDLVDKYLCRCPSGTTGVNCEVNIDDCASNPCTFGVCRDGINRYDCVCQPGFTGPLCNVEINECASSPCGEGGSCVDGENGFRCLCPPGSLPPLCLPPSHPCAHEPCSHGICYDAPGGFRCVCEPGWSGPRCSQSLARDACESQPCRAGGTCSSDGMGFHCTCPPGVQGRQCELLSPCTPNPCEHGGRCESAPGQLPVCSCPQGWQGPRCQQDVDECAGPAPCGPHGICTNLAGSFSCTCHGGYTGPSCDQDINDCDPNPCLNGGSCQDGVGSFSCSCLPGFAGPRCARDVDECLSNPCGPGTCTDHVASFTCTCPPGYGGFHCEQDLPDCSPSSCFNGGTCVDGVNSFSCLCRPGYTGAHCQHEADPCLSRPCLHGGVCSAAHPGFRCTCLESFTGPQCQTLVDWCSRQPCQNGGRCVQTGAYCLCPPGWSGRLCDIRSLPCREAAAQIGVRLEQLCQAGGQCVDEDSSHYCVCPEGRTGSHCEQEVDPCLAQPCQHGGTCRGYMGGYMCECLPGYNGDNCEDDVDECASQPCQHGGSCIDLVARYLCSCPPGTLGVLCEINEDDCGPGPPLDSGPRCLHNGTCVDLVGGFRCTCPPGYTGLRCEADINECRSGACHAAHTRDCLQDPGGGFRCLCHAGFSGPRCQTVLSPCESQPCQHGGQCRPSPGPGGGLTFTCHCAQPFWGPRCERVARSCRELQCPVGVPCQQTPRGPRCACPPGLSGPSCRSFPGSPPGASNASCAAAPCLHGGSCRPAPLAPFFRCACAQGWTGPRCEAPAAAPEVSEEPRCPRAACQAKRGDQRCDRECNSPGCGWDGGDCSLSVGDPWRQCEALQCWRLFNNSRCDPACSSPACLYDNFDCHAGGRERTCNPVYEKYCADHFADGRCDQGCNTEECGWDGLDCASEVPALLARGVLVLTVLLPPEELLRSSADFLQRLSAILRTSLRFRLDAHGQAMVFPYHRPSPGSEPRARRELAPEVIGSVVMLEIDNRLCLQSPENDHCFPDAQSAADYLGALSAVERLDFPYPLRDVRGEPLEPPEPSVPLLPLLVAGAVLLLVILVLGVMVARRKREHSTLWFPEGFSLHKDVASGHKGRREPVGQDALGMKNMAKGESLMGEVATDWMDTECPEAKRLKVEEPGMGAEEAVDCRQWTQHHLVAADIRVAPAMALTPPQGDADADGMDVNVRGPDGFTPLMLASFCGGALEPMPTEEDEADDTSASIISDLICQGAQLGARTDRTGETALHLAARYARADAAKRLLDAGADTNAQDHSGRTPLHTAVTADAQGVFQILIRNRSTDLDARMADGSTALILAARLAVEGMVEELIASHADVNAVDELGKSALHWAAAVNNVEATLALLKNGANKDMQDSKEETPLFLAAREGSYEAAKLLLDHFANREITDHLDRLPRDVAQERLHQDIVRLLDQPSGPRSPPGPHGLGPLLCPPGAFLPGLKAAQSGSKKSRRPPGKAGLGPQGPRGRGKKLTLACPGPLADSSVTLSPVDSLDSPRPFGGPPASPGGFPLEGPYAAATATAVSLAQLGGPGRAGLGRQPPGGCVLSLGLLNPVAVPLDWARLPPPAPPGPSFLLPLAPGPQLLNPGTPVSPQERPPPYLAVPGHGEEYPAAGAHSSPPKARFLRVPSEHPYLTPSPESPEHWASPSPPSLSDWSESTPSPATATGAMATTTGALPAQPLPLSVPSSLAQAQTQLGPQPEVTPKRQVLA
Dickkopf-related protein 1 (Homo sapiens), sequence (O94907 whole entry, looked up): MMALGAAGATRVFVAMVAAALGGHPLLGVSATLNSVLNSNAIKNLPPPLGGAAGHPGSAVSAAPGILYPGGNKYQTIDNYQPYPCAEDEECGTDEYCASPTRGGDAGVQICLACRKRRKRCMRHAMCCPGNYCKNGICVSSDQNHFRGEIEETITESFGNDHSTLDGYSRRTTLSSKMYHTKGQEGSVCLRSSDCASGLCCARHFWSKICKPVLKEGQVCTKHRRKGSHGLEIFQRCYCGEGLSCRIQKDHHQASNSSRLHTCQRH

| SMILES | composite z-score [1] | z-score [2] | z-score [3] | z-score [4] | composite z-score [5] | z-score [6] | composite z-score [7] | composite z-score [8] | composite z-score [9] | composite z-score [10] | composite z-score [11] | composite z-score [12] | composite z-score [13] | z-score [14] | composite z-score [15] | composite z-score [16] | composite z-score [17] | composite z-score [18] | composite z-score [19] | composite z-score [20] |
| --- | --- | --- | --- | --- | --- | --- | --- | --- | --- | --- | --- | --- | --- | --- | --- | --- | --- | --- | --- | --- |
| C=C[C@@H](C)[C@@H](O)c1ccc(O)c2ccccc12 | -1.15 and -0.5 | -5.87 (inactive) and -14.6 (active) | -19.1 (active) and -19.4 (active) | 3.53 (inactive) and 5.23 (inactive) | -0.414 and 0.384 | -0.113 (inactive) and 1.61 (inactive) | -0.239 and -0.107 | -0.803 and -0.326 | -1.25 and -0.933 | -0.321 and -0.314 | 1.02 and -0.0966 | -0.419 and -0.315 | 0.238 and 0.216 | 0.591 (inactive) and -0.814 (inactive) | -0.665 and -0.654 | -1.52 and -0.746 | -0.815 and -1.04 | -0.961 and -0.644 | -0.598 and 0.088 | 0.936 and 0.89 |
| C=C[C@H](OC)[C@@H](O)c1ccc(OCCO)cc1 | -0.801 and -0.822 | -0.146 (inactive) and 0.665 (inactive) | 0.363 (inactive) and -0.412 (inactive) | 0.573 (inactive) and 0.329 (inactive) | -0.517 and -0.64 | -0.0467 (inactive) and 0.606 (inactive) | -0.242 and -0.0736 | -2.2 and -1.82 | -1.56 and -0.724 | -0.313 and -0.314 | 0.972 and 1.8 | -0.458 and -0.428 | 0.915 and 0.789 | -0.957 (inactive) and -0.233 (inactive) | -1.07 and -0.623 | -1.69 and -0.885 | -2.13 and -1.16 | -1.95 and -1.72 | -1.55 and -0.654 | -0.731 and -1.25 |
| CN1C(=O)C2CC=C([C@H]3Oc4ccccc4S(=O)(=O)N4CCC[C@@H]34)CC2C1=O (stereo not given in full) | -0.525 and -1.12 | -0.243 (inactive) and 0.235 (inactive) | 0.0646 (inactive) and 0.0942 (inactive) | 0.579 (inactive) and 0.0211 (inactive) | -0.781 and -0.674 | 0.108 (inactive) and -0.089 (inactive) | -0.163 and -0.0719 | -0.487 and 0.281 | -0.977 and -1.16 | -0.199 and -0.165 | 0.149 and 0.302 | -0.226 and -0.273 | -0.344 and -0.424 | 0.776 (inactive) and 0.117 (inactive) | -0.575 and -0.066 | -0.913 and -0.794 | -0.297 and -0.148 | -0.837 and -0.641 | 0.0379 and 0.305 | 0.315 and 0.808 |
| CO[C@@H]1COC(=O)CC=C[C@H](C)[C@@H](NS(=O)(=O)c2ccc(C)cc2)COC(=O)CC=C[C@@H]1C | 1.16 and 1.54 | 0.403 (inactive) and -0.552 (inactive) | -0.733 (inactive) and -0.194 (inactive) | 0.62 (inactive) and -1.52 (inactive) | 0.633 and -0.853 | 0.56 (inactive) and 0.132 (inactive) | -0.0785 and -0.186 | 1.27 and 1.31 | 0.634 and 0.525 | -0.115 and 0.0097 | 0.462 and 1.72 | -0.378 and -0.3 | -0.823 and -0.867 | -0.338 (inactive) and -0.57 (inactive) | 0.819 and 0.365 | 0.875 and 0.415 | 0.858 and 0.943 | 1.32 and 1.4 | 0.597 and 1.3 | -0.113 and 1.32 |
| C[C@@H]1CC[C@H]2C(=O)O[C@H](CN=[N+]=[N-])CN2[C@H]1c1ccc(Br)cc1 | 0.692 and 0.323 | -0.471 (inactive) and 0.113 (inactive) | -16.7 (active) and -14.3 (active) | -2.15 (inactive) and -0.441 (inactive) | 0.359 and -0.0523 | -0.548 (inactive) and 0.433 (inactive) | -0.245 and -0.0174 | 0.366 and 0.115 | -0.105 and -1.06 | 0.0172 and -0.252 | -0.0157 and 0.121 | 0.117 and -0.31 | -0.444 and -0.466 | 0.254 (inactive) and -0.0654 (inactive) | 0.152 and -0.213 | -0.267 and -0.529 | 0.0267 and 0.0063 | -0.237 and -0.547 | 0.342 and -0.127 | 0.746 and 0.78 |
| C=CCN(Cc1ccccc1)C(=O)C(c1cccs1)N(C(=O)/C=C\C(=O)O)c1c(Cl)cccc1CO (stereo not given) | -0.716 and -1.9 | 0.506 (inactive) and -0.555 (inactive) | 0.172 (inactive) and 0.261 (inactive) | 0.23 (inactive) and -0.457 (inactive) | -1.36 and -0.736 | 2.07 (inactive) and -0.369 (inactive) | -0.128 and -0.121 | -2.28 and -3.61 | -1 and -1.49 | -0.252 and -0.359 | -1.01 and -1.02 | -0.833 and 0.0042 | 0.898 and 0.996 | 0.395 (inactive) and -0.0385 (inactive) | -1.96 and -1.73 | -1.09 and -1.76 | -1.63 and -1.36 | -1.27 and -2.07 | -2.01 and -2.62 | -3.32 and -2.86 |
| C[N+](C)(C)CCCCNC(=O)[C@@H]1C[C@@H]2C(=O)N[C@@H](CCCC[N+](C)(C)C)C(=O)N2[C@@H]1c1cccc(OCCO)c1 | 1.53 and 0.995 | 1.27 (inactive) and 0.389 (inactive) | -0.352 (inactive) and -0.297 (inactive) | -0.483 (inactive) and -1.92 (inactive) | 0.864 and 2.09 | 0.616 (inactive) and 0.374 (inactive) | 0.387 and 0.268 | 2.03 and 1.71 | 1.05 and 1.09 | 0.399 and 0.56 | 1.03 and 0.616 | 0.0631 and 0.217 | -0.0665 and 0.574 | -0.21 (inactive) and 0.129 (inactive) | 1.51 and 1.4 | 1.35 and 0.785 | 1.33 and 0.0943 | 1.5 and 1.33 | 2.14 and 1.67 | 0.804 and -0.833 |

Source: PubChem BioAssay
